Results published in PubChem BioAssay AID602405 (Broad Institute, 2012).
The campaign covered roughly 360,000 compounds. About 350 (0.097%) were called active. The sample holds actives, similar compounds and a random draw of the others, so the mix is not that of the screen. Unmarked numbers belong to inactive results. No stated cut-off is given here; in the data, active means inhibition above about 16% (passing the limit was not always enough); inconclusive means no clear call, values can overlap the other calls; inactive means below that.

Each compound was assayed on UDP-N-acetylbacillosamine N-acetyltransferase PglD (Campylobacter jejuni) (assay: blockers of PglD enzyme activity – biochemical, DTNB colorimetric, single point, primary screen (AID 602405)). Details: purified PglD enzyme, DTNB colorimetric CoA detection; at 12.5 µM; hits give high values.

| Compound | inhibition |
| --- | --- |
| C[C@@H]1CN([C@@H](C)CO)C(=O)c2c(c3ccccc3n2C)-c2ccccc2CO[C@H]1CN(C)C(=O)N[C@H](C)c1ccccc1 | -3.17% |
| CCCOc1ccc(F)cc1-c1cc(C(=O)Nc2ccc(F)c(Cl)c2)[nH]n1 | -24.9% |
| CCCN1C[C@@H](C)[C@@H](OC)CN(C)C(=O)c2ccc(NS(C)(=O)=O)cc2OC[C@@H]1C | 0.769% |
| CC(C)(C)c1ccc(CN2C(=O)c3ccccc3S2(=O)=O)cc1 | 41.7% (active) |
| O=S1(=O)CC(NCc2ccccc2)C(Nc2ccc(Cl)cc2)C1 (stereo not drawn) | 35.4% (active) |
| Cc1ccc(S(=O)(=O)NCC[C@H]2CC[C@H](NC(=O)c3ccccn3)[C@H](CO)O2)cc1 | 0.367% |
| O=C(NCc1ccncc1)C1CCN(C(=O)c2cccc(Cl)c2)CC1 | 22.3% (active) |
| CCNC(=O)Nc1ccc2c(c1)C(=O)N(C)[C@@H]1CC[C@H](CC(=O)NC3CCCCC3)O[C@H]1CO2 | 1.07% |
| CCC(=O)Nc1ccc2c(c1)C(=O)N(C)C[C@@H](OC)[C@@H](C)CN(Cc1ccccc1F)[C@H](C)CO2 | 2.28% |
| COC(=O)C[C@@H]1CC[C@H]2[C@@H](COC[C@H](O)CN2C(=O)Nc2ccccc2OC)O1 | -0.947% |
| C[C@@H]1CN([C@H](C)CO)S(=O)(=O)c2ccc(-c3cccc(C#N)c3)cc2O[C@@H]1CN(C)C(=O)Nc1ccccc1F | -1.07% |
| CCOc1ccc(NC(=O)CCNC(=O)c2ccc(Br)cc2)cc1 | 1.93% |
| Cc1ccc(CN(CC(=O)NCC2CCCO2)S(=O)(=O)c2ccc(C)cc2)cc1 (stereo not drawn) | -1.95% |
| CCC(=O)N1[C@@H](CO)[C@@H]2c3ccccc3N(C(=O)c3ccccc3F)C[C@@H]21 | -0.466% |
| CN1c2ccc(-c3ccccc3F)cc2[C@H]2[C@H](CCN2C(=O)Nc2cc(F)ccc2F)[C@H]1CO | -0.933% |
| CC(C)C(=O)Nc1ccc2c(c1)C(=O)N(C)[C@@H]1CC[C@@H](CC(=O)NCCc3ccccc3)O[C@H]1CO2 | -3.51% |
| C[C@H](O)C#Cc1ccc2c(c1)O[C@@H](CN(C)C(=O)C1CCCCC1)[C@H](C)CN([C@@H](C)CO)S2(=O)=O | -1% |
| COc1cccc(CNC(=O)C[C@@H]2C=C[C@@H](NC(=O)C3CCC3)[C@@H](CO)O2)c1 | -2.99% |
| C[C@H](CO)N1C[C@H](C)[C@H](CN(C)S(=O)(=O)c2ccccc2)Oc2cc(Br)ccc2S1(=O)=O | -0.169% |
| COc1ccc(NC(=O)Nc2ccc3c(c2)C(=O)N([C@@H](C)CO)C[C@@H](C)[C@H](CN(C)Cc2ccc(Cl)c(Cl)c2)O3)cc1 | 6.96% |
| CCCOc1ccc(F)cc1-c1cc(C(=O)Nc2ccc(F)cc2)[nH]n1 | 21.5% (active) |
| Cc1noc(C)c1S(=O)(=O)Nc1ccc2c(c1)CC(=O)N([C@@H](C)CO)C[C@@H](C)[C@H](CN(C)C)O2 | -1.66% |
| CC(C)NC(=O)Nc1ccc2c(c1)C(=O)N([C@H](C)CO)C[C@@H](C)[C@@H](CN(C)S(=O)(=O)c1cccs1)OCCCC[C@@H](C)O2 | -0.385% |

| Compound | inhibition |
| --- | --- |
| C[C@H]1CN([C@@H](C)CO)C(=O)c2cc(NC(=O)Cn3cnnn3)ccc2O[C@H]1CN(C)S(C)(=O)=O | -4.84% |
| COc1ccc(CNC(=O)C2CCN(C(=O)c3ccccc3)CC2)cc1 | -3.01% |
| C[C@H](CO)N1C[C@H](C)[C@H](CN(C)Cc2ccc(C(=O)Nc3ccccc3N)cc2)Oc2c(NC(=O)Nc3ccccc3)cccc2C1=O | 1.92% |
| C=CCOC(=O)C1=C(C)NC(SCC(=O)OCC)=C(C#N)C1c1ccc(C)cc1 (stereo not drawn) | 25.9% (active) |
| O=C(C[C@H]1C[C@@H]2c3cc(NC(=O)C4CCC4)ccc3O[C@@H]2[C@@H](CO)O1)NCCN1CCCCC1 | 3.36% |
| CCOc1ccc(OCc2ccc(C(=O)Nc3cccc(C)n3)o2)cc1 | 1.24% |
| CC=Cc1ccc2n(c1=O)C[C@@H]1[C@@H](CO)[C@H](C(=O)NCc3cccc(OC)c3)N[C@H]21 (mixture of isomers) | 0.651% |
| O=C(c1ccccc1)N1C[C@H]2[C@@H](c3ccccc31)[C@H](CO)N2Cc1ccccc1F | -1.39% |
| C[C@H]1CCCCO[C@H](CN(C)C(=O)CCC(F)(F)F)[C@@H](C)CN([C@@H](C)CO)C(=O)c2cc(NC(=O)Nc3ccc4c(c3)OCO4)ccc2O1 | 0.932% |
| O=C(CNC(=O)c1ccco1)NNC(=O)c1ccc(Br)cc1 | 2.58% |
| Cc1ccc(S(=O)(=O)N2CCC(C(=O)NCC3CCCO3)CC2)cc1 (stereo not drawn) | 34.1% (active) |
| C[C@@H]1CN([C@H](C)CO)S(=O)(=O)c2ccc(C#CCN(C)C)cc2O[C@@H]1CN(C)C(=O)C1CCCCC1 | -0.634% |
| O=C(C[C@H]1CC[C@H](NC(=O)Nc2ccc(C(F)(F)F)cc2)[C@H](CO)O1)NCCN1CCCC1 | -2.91% |
| C[C@H]1CN([C@@H](C)CO)C(=O)c2cc(/C=C/c3ccccc3)cnc2O[C@@H]1CN(C)C(=O)NC1CCCCC1 | 4.19% |
| COc1ccccc1C(=O)Nc1ccc(C)c(S(=O)(=O)N2CCCCC2)c1 | -5.07% |
| CCCNC(=O)C[C@H]1C[C@@H]2c3cc(NC(=O)c4ccc5c(c4)OCO5)ccc3O[C@@H]2[C@@H](CO)O1 | -7.26% |
| CNC(=O)C[C@@H]1CC[C@@H]2[C@H](COC[C@@H](O)CN2S(=O)(=O)c2ccccc2Cl)O1 | 1.56% |
| Cc1noc(C)c1NC(=O)Nc1ccc2c(c1)CC(=O)N([C@H](C)CO)C[C@H](C)[C@H](CN(C)C(=O)NC(C)C)O2 | 2.55% |
| CCCNC(=O)[C@H]1[C@H](CO)[C@H]2Cn3c(ccc(C4=CCCC4)c3=O)[C@H]2N1C(=O)CC1CC1 | 0.913% |
| CC(C)CNS(=O)(=O)c1ccc(CCC(=O)NCc2ccc(Cl)cc2)cc1 | 0.729% |
| CCC(=O)N1C[C@@H](C)[C@H](OC)CN(C)C(=O)c2ccc(NC(=O)NC(C)C)cc2OC[C@H]1C | -4.33% |
| C[C@H]1CN([C@@H](C)CO)S(=O)(=O)c2ccc(C#Cc3ccccc3F)cc2O[C@@H]1CN(C)C(=O)c1ccc2c(c1)OCO2 | 1.7% |
| CO[C@H]1CN(C)C(=O)c2ccc(NC(=O)c3cnccn3)cc2OC[C@@H](C)N(C(C)=O)C[C@H]1C | -1.18% |

| Compound | inhibition |
| --- | --- |
| COc1ccc(CNC(=O)C[C@H]2CC[C@@H]3[C@H](COc4ccc(NC(=O)C5CC5)cc4C(=O)N3C)O2)cc1 | -0.548% |
| CO[C@@H]1CN(C)C(=O)c2ccc(NC(=O)c3ccc(F)cc3)cc2OC[C@H](C)N(C(=O)c2ccc(F)cc2)C[C@@H]1C | -1.94% |
| COc1cccc(CNC(=O)C[C@H]2CC[C@@H](NC(C)=O)[C@@H](CO)O2)c1 | -2.55% |
| C[C@H](CO)N1C[C@H](C)[C@H](CN(C)Cc2ccccc2)Oc2ccc(NC(=O)Cc3ccccc3)cc2C1=O | -3.27% |
| Cc1noc(C)c1NC(=O)N(C)C[C@@H]1Oc2ccc(NC(=O)Nc3ccc4c(c3)OCO4)cc2C(=O)N([C@H](C)CO)C[C@H]1C | -1.03% |
| C[C@@H]1CCCCO[C@H](CN(C)C(=O)C2CCCCC2)[C@@H](C)CN([C@@H](C)CO)C(=O)c2cc(NC(=O)Nc3ccccc3)ccc2O1 | -3.55% |
| CO[C@H]1CN(C)C(=O)c2ccc(NC(=O)C3CC3)cc2OC[C@@H](C)N(C)C[C@H]1C | 4.48% |
| C[C@H]1CN([C@@H](C)CO)C(=O)c2cccc(NC(=O)Nc3ccccc3)c2O[C@H]1CN(C)S(=O)(=O)c1ccc(Cl)cc1 | 1.05% |
| O=C(C[C@@H]1CC[C@H]2[C@@H](COC[C@@H](O)CN2C(=O)Nc2ccc(Cl)cc2)O1)NC1Cc2ccccc2C1 | 2.05% |
| CC(C)CCNC(=O)c1[nH]c(C(F)(F)F)nc1-c1ccccc1 | -5.32% |
| C[C@@H]1CN([C@@H](C)CO)C(=O)c2cccc(NS(=O)(=O)c3ccc(Cl)cc3)c2O[C@@H]1CN(C)C(=O)Nc1ccccc1 | 0.684% |
| C[C@@H](NC(=O)[C@H]1[C@H](CO)[C@H]2Cn3c(cccc3=O)[C@H]2N1C(=O)C1CC1)c1ccccc1 | -3.9% |
| CCCNC(=O)N1[C@H](C#N)[C@@H](c2ccc(C3=CCCC3)cc2)[C@H]1CO | 10.3% |
| O=C(Nc1ccc(Sc2ccc(Br)cc2)cc1)c1ccco1 | 20.2% (active) |
| CCCNC(=O)N1C[C@@H]2[C@H](c3ccccc31)[C@@H](CO)N2C(=O)NC(C)C | 4.12% |
| C[C@@H]1CN([C@H](C)CO)C(=O)c2cc(C#Cc3ccccn3)cnc2O[C@H]1CN(C)CC1CCOCC1 | 14.4% |
| CSc1ccc(S(=O)(=O)NCc2ccc(Cl)cc2)cc1 | 26.5% (active) |
| CC(C)CN(C[C@@H]1N[C@@H](CO)[C@H]1c1ccccc1)C(=O)CN(C)C | 5.57% |
| CS(=O)(=O)Nc1ccc2c(c1)[C@H]1C[C@@H](CC(=O)NCCc3ccccc3)O[C@@H](CO)[C@H]1O2 | 1.04% |
| COc1ccccc1-c1cnc2c(c1)C(=O)N([C@@H](C)CO)C[C@@H](C)[C@H](CN(C)Cc1cccnc1)O2 | 1.03% |
| Cc1noc(C)c1S(=O)(=O)N(C)C[C@H]1Oc2ccc(NC(=O)Cc3ccccc3)cc2CC(=O)N([C@@H](C)CO)C[C@H]1C | 2.8% |
| COCC#Cc1cnc2c(c1)C(=O)N([C@@H](C)CO)C[C@@H](C)[C@H](CN(C)C(=O)C1CCOCC1)O2 | 4.25% |
